Results reported in the supplement of paper PMC10849652.
About 7,900 targets were measured; listed, in parts, are those with a hit and a random draw of the rest. About 0.6% of all pairs of compound and target were hits.

Assays:
Experiment in all cases: log2 fold change, soluble protein after heating vs DMSO (PISA); higher = thermal stabilisation; K562 cells, 10 uM, 30 min; active = over 0.2 and 3.5 SD of the protein, either way, in both replicates (recomputed)
bafetinib = compound: Cc1ccc(NC(=O)c2ccc(CN3CC[C@H](N(C)C)C3)c(C(F)(F)F)c2)cc1Nc1nccc(-c2cncnc2)n1 [bafetinib]
Summary of the method: (§1)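 Soluble protein was quantified by TMTpro 16plex LC-MS/MS after channel sums were equalised. It was obtained as the supernatant after 21,000xg for 90 min from pooled aliquots of K562 cells (2×10^6 cells/mL, 10 μM compound, 30 min) heated for 3 min across 48°C-58°C and extracted in PBS with 0.5% NP-40 at 4°C. Thermal stability values are relative to control samples and come from duplicates. They are given as log2 fold changes.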

[1] = compound: Cc1cccc(CC(=O)N2CCc3c2ccc(-c2cn(C)c4ncnc(N)c24)c3F)n1
Summary of the method: as §1

nilotinib = compound: Cc1cn(-c2cc(NC(=O)c3ccc(C)c(Nc4nccc(-c5cccnc5)n4)c3)cc(C(F)(F)F)c2)cn1 [nilotinib]
Summary of the method: as §1

[2] = compound: Cc1nc(Nc2n[nH]c3c2CN(C(=O)N[C@H](CN(C)C)c2ccccc2)C3(C)C)c2sccc2n1
Summary of the method: as §1

dasatinib = compound: Cc1nc(Nc2ncc(C(=O)Nc3c(C)cccc3Cl)s2)cc(N2CCN(CCO)CC2)n1 [dasatinib]
Summary of the method: as §1

[3] = compound: Cc1ncc(-c2ccnc(Nc3ccc(S(C)(=O)=O)cc3)n2)n1C(C)C
Summary of the method: as §1

[4] = compound: Cn1cc(-c2ccc3c(c2)CCN3C(=O)Cc2cccc(C(F)(F)F)c2)c2c(N)ncnc21
Summary of the method: as §1

[5] = compound: Cn1cc(-c2ccc3nnc(C(F)(F)c4ccc5ncccc5c4)n3n2)cn1
Summary of the method: as §1

tipifarnib = compound: Cn1cncc1[C@@](N)(c1ccc(Cl)cc1)c1ccc2c(c1)c(-c1cccc(Cl)c1)cc(=O)n2C [tipifarnib]
Summary of the method: as §1

mubritinib = compound: FC(F)(F)c1ccc(/C=C/c2nc(COc3ccc(CCCCn4ccnn4)cc3)co2)cc1 [mubritinib]
Summary of the method: as §1

[6] = compound: NC(=O)Nc1cc(-c2cccc(F)c2)sc1C(=O)N[C@H]1CCCNC1
Summary of the method: as §1

[7] = compound: NC(=O)c1cnc(N[C@@H]2CCCC[C@@H]2N)nc1Nc1cccc(-n2nccn2)c1
Summary of the method: as §1

[8] = compound: NC1(c2ccc(-c3nc4ccn5c(=O)[nH]nc5c4cc3-c3ccccc3)cc2)CCC1
Summary of the method: as §1

[9] = compound: NCC(=O)Nc1ccc(-n2nc(C(F)(F)F)cc2-c2ccc3c(ccc4ccccc43)c2)cc1
Summary of the method: as §1

entinostat = compound: Nc1ccccc1NC(=O)c1ccc(CNC(=O)OCc2cccnc2)cc1 [entinostat]
Summary of the method: as §1

vorinostat = compound: O=C(CCCCCCC(=O)Nc1ccccc1)NO [vorinostat]
Summary of the method: as §1

citarinostat = compound: O=C(CCCCCCNC(=O)c1cnc(N(c2ccccc2)c2ccccc2Cl)nc1)NO [citarinostat]
Summary of the method: as §1

silmitasertib = compound: O=C(O)c1ccc2c(c1)nc(Nc1cccc(Cl)c1)c1ccncc12 [silmitasertib]
Summary of the method: as §1

[10] = compound: O=C1NC(=O)C(c2cnc3ccccn23)=C1c1cn2c3c(cc(F)cc13)CN(C(=O)N1CCCCC1)CC2
Summary of the method: as §1

[11] = compound: c1cc(OCCN2CCCCC2)cc(-c2n[nH]c3ccc(-c4nnc[nH]4)cc23)c1
Summary of the method: as §1

Measured: log2 fold change

UHRF1BP1L (UniProt A0JNW5)
inactive: bafetinib 0.055 | [1] -0.002 | nilotinib 0.105 | [2] 0.005 | dasatinib -0.003 | [3] -0.029 | [4] 0.036 | [5] 0.038 | tipifarnib -0.065 | mubritinib 0.007 | [6] -0.004 | [7] -0.017 | [8] -0.028 | [9] 0.055 | entinostat -0.024 | vorinostat -0.035 | citarinostat -0.032 | silmitasertib 0.015 | [10] -0.052 | [11] -0.013

TP53BP1 isoform 2 (UniProt Q12888)
inactive: bafetinib 0.004 | [1] 0.008 | nilotinib -0.001 | [2] -0.011 | dasatinib -0.009 | [3] -0.027 | [4] -0.064 | [5] -0.014 | tipifarnib 0.016 | mubritinib -0.002 | [6] 0.014 | [7] -0.056 | [8] -0.072 | [9] -0.008 | entinostat 0.018 | vorinostat 0.031 | citarinostat 0.074 | silmitasertib 0.117 | [10] -0.035 | [11] -0.029

TMEM192 (UniProt Q8IY95)
Chain of UniProt Q8IY95 (Q8IY95 whole entry, looked up): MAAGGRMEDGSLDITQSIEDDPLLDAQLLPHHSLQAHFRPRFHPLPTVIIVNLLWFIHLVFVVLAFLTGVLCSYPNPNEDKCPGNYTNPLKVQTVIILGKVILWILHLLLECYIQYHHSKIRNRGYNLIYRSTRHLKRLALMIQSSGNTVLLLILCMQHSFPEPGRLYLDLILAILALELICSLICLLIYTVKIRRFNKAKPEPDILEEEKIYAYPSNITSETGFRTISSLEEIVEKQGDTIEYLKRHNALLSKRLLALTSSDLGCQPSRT
inactive: bafetinib -0.148 | [1] -0.083 | nilotinib 0.019 | [2] -0.002 | dasatinib 0.109 | [3] -0.042 | [4] -0.034 | [5] -0.051 | tipifarnib 0.051 | mubritinib -0.032 | [6] 0 | [7] -0.01 | [9] 0.01 | entinostat -0.017 | vorinostat -0.061 | citarinostat -0.02 | silmitasertib 0.037 | [10] 0.03 | [11] -0.005
active: [8] -0.374

VPS33A (UniProt Q96AX1)
Chain of UniProt Q96AX1 (Q96AX1 whole entry, looked up): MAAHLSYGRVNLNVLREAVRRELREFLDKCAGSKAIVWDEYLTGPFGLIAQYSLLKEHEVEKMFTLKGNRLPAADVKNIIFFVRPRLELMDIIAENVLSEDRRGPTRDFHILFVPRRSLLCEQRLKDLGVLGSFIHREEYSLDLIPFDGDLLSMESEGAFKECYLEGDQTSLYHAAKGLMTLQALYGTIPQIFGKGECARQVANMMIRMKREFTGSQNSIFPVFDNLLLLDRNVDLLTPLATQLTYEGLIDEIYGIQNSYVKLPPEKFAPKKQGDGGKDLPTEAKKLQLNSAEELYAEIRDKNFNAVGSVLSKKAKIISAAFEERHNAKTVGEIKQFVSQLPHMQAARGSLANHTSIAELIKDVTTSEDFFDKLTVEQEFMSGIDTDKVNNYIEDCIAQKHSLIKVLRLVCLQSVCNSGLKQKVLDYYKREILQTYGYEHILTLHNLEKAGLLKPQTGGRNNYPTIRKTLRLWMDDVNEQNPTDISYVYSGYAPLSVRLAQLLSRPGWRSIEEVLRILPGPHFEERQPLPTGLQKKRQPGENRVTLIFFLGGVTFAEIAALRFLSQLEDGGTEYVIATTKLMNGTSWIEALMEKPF
inactive: bafetinib -0.066 | [1] 0.091 | nilotinib -0.071 | [2] -0.124 | dasatinib -0.123 | [3] -0.039 | [4] -0.019 | [5] -0.094 | tipifarnib -0.064 | mubritinib 0.098 | [6] 0.012 | [7] -0.121 | [8] -0.191 | [9] -0.084 | entinostat 0.05 | vorinostat 0.051 | citarinostat 0.063 | silmitasertib 0.019 | [10] 0.029 | [11] -0.059

VWA8 (UniProt A3KMH1)
inactive: bafetinib -0.113 | [1] -0.001 | nilotinib -0.099 | [2] -0.018 | dasatinib -0.158 | [3] -0.016 | [4] -0.057 | [5] 0.067 | tipifarnib 0.036 | [6] -0.017 | [7] -0.024 | [8] -0.135 | [9] -0.016 | entinostat 0.008 | vorinostat 0.096 | citarinostat 0.048 | silmitasertib -0.046 | [10] -0.071 | [11] -0.039
active: mubritinib -0.255

TNNC2 (UniProt P02585)
Chain of UniProt P02585 (P02585 whole entry, looked up): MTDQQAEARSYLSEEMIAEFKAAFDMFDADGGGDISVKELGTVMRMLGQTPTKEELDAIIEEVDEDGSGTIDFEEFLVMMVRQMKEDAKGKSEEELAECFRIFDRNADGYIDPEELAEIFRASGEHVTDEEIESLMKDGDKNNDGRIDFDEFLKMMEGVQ
inactive: bafetinib -0.057 | [1] -0.058 | nilotinib 0.057 | [2] 0.024 | dasatinib 0.022 | [3] -0.015 | [4] 0.049 | [5] 0.032 | tipifarnib 0.015 | mubritinib 0.001 | [6] -0.003 | [7] 0.006 | [8] -0.028 | [9] 0.028 | entinostat -0.025 | vorinostat -0.101 | citarinostat 0.048 | silmitasertib -0.026 | [10] -0.033 | [11] -0.003

TRAPPC3 (UniProt O43617)
Chain of UniProt O43617 (O43617 whole entry, looked up): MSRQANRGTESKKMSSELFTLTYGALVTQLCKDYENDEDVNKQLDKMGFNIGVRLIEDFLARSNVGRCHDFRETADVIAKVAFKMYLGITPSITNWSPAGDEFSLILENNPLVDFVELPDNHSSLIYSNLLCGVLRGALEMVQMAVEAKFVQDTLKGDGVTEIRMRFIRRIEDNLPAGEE
inactive: bafetinib -0.033 | [1] 0.003 | nilotinib -0.007 | [2] -0.023 | dasatinib -0.021 | [3] -0.001 | [4] 0.025 | [5] 0.041 | tipifarnib -0.047 | mubritinib 0.035 | [6] 0.017 | [7] -0.056 | [8] -0.145 | [9] -0.058 | entinostat 0.022 | vorinostat 0.004 | citarinostat 0.038 | silmitasertib 0.032 | [10] 0 | [11] -0.048

TRAPPC6B (UniProt Q86SZ2)
Chain of UniProt Q86SZ2 (Q86SZ2 whole entry, looked up): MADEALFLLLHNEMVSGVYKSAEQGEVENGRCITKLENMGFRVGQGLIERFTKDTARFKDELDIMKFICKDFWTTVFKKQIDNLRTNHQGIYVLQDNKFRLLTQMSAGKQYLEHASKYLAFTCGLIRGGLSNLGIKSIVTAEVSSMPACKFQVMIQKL
inactive: bafetinib -0.005 | [1] -0.024 | nilotinib -0.008 | [2] -0.027 | dasatinib -0.042 | [3] 0.021 | [4] 0.024 | [5] 0.04 | tipifarnib -0.028 | mubritinib 0.045 | [6] 0.025 | [7] 0.016 | [8] -0.025 | [9] 0.007 | entinostat 0.066 | vorinostat 0.013 | citarinostat 0.046 | silmitasertib 0.001 | [10] 0.143 | [11] -0.058

USO1 isoform 2 (UniProt O60763)
Chain of UniProt O60763 (O60763 whole entry, looked up): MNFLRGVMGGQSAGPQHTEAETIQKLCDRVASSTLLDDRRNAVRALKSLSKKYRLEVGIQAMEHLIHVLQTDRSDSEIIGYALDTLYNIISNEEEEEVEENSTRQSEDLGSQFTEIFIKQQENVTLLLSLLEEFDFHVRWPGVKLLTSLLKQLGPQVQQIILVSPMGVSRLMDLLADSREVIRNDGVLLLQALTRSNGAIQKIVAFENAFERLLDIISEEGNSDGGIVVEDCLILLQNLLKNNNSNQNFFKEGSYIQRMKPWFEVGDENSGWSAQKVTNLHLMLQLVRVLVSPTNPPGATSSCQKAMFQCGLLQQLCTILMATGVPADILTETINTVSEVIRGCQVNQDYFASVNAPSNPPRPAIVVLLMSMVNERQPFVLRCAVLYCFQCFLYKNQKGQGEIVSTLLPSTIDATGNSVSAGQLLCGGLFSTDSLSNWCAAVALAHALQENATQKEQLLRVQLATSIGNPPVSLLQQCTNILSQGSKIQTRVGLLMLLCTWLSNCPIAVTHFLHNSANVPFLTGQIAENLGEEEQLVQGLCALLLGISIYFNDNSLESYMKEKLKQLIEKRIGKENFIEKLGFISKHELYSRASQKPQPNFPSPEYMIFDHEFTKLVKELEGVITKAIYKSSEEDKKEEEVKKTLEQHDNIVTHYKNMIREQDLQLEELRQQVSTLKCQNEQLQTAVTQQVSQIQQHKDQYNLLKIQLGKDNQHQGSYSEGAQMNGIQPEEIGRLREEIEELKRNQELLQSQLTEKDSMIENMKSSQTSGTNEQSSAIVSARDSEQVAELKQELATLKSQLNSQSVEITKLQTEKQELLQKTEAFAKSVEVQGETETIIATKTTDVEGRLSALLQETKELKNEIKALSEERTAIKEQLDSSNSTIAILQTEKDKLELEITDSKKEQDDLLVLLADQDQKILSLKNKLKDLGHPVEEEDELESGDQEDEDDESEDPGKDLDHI
inactive: bafetinib -0.055 | [1] 0.036 | nilotinib -0.039 | [2] -0.024 | dasatinib -0.052 | [3] 0.032 | [4] -0.017 | [5] -0.003 | tipifarnib -0.068 | mubritinib 0.032 | [6] -0.009 | [7] 0 | [8] -0.101 | [9] -0.024 | entinostat 0.032 | vorinostat 0.018 | citarinostat 0.032 | silmitasertib 0.059 | [10] -0.035 | [11] -0.013

UFD1 isoform 1 (UniProt Q92890)
Chain of UniProt Q92890 (Q92890 whole entry, looked up): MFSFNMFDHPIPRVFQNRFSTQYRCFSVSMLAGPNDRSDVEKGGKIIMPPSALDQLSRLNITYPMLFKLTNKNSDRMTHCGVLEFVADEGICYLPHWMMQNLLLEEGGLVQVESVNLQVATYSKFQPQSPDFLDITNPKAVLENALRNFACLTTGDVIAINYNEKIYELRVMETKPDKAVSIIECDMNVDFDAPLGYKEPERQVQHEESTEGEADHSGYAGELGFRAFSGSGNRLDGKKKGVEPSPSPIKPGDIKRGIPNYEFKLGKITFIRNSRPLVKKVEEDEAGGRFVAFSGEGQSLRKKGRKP
inactive: bafetinib -0.007 | [1] 0.01 | nilotinib 0.025 | [2] -0.019 | dasatinib 0.031 | [3] -0.003 | [4] 0.006 | [5] 0.002 | tipifarnib -0.046 | mubritinib 0.041 | [6] -0.001 | [7] -0.015 | [8] -0.03 | [9] -0.001 | entinostat 0.01 | vorinostat 0.003 | citarinostat 0.061 | silmitasertib -0.014 | [10] 0.014 | [11] 0.034

TMEM214 (UniProt Q6NUQ4)
Chain of UniProt Q6NUQ4 (Q6NUQ4 whole entry, looked up): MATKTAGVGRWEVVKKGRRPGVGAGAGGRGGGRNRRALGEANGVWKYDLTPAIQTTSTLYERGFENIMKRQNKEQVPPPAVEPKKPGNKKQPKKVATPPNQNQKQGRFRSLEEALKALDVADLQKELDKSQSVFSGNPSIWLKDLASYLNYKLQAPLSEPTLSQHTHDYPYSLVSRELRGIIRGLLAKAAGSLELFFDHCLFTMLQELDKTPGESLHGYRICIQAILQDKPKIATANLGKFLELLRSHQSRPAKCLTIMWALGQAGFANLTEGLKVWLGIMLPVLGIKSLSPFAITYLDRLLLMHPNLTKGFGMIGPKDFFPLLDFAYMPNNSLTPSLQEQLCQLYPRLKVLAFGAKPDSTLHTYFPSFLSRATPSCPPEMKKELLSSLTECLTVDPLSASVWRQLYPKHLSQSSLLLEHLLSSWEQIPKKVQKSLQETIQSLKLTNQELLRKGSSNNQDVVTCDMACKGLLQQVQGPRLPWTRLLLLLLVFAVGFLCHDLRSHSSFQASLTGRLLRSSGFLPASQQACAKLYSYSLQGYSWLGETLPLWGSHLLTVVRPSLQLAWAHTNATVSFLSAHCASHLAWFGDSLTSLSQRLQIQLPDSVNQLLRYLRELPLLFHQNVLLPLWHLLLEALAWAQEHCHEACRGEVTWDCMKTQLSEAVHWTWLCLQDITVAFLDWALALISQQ
inactive: bafetinib 0.017 | [1] 0.029 | nilotinib -0.117 | [2] -0.02 | dasatinib -0.071 | [3] 0.023 | [4] -0.022 | [5] -0.041 | tipifarnib -0.047 | mubritinib 0.005 | [6] -0.01 | [7] 0.049 | [8] -0.003 | [9] 0.022 | entinostat 0.003 | vorinostat 0.047 | citarinostat -0.01 | silmitasertib 0.006 | [10] 0.02 | [11] -0.022

TMEM161A (UniProt Q9NX61)
Chain of UniProt Q9NX61 (Q9NX61 whole entry, looked up): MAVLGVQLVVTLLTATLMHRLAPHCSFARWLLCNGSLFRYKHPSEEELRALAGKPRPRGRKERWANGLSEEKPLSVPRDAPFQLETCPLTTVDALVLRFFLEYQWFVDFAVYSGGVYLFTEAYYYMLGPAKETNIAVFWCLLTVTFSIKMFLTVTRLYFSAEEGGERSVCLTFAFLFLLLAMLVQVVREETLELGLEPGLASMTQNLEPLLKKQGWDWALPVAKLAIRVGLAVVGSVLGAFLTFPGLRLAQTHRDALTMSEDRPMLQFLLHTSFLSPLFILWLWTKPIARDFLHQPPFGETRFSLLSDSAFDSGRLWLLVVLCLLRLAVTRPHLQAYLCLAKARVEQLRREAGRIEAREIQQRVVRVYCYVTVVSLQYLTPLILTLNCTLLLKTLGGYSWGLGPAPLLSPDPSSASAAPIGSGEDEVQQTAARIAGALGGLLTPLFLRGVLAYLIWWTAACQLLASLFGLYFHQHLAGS
inactive: bafetinib -0.156 | [1] 0.043 | nilotinib -0.157 | [2] 0.023 | dasatinib -0.09 | [3] -0.021 | [4] -0.05 | [5] -0.025 | tipifarnib -0.165 | mubritinib 0.027 | [6] 0.043 | [7] 0.012 | [8] -0.132 | [9] -0.101 | entinostat 0.049 | vorinostat 0.006 | citarinostat 0.083 | silmitasertib -0.023 | [10] -0.009 | [11] -0.098

UBE2S (UniProt Q16763)
Chain of UniProt Q16763 (Q16763 whole entry, looked up): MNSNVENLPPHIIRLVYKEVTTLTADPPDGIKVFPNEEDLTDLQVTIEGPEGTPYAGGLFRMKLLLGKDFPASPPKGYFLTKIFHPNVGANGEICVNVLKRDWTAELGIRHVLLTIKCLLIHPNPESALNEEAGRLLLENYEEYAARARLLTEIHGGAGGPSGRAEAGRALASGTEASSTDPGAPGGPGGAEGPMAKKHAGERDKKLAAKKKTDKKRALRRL
inactive: bafetinib -0.025 | [1] -0.08 | nilotinib -0.008 | [2] -0.017 | dasatinib 0.001 | [3] 0.04 | [4] -0.002 | [5] -0.037 | tipifarnib -0.072 | mubritinib 0.002 | [6] -0.04 | [7] -0.043 | [8] -0.033 | [9] -0.086 | entinostat -0.026 | vorinostat 0.002 | citarinostat 0.072 | silmitasertib 0.069 | [10] -0.106 | [11] -0.032

TOMM5 isoform 2 (UniProt Q8N4H5)
Chain of UniProt Q8N4H5 (Q8N4H5 whole entry, looked up): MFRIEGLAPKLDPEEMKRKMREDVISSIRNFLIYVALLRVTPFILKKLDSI
inactive: bafetinib -0.141 | [1] -0.114 | nilotinib 0.079 | [2] 0.004 | dasatinib -0.004 | [3] -0.079 | [4] 0.062 | [5] 0.217 | tipifarnib 0.107 | mubritinib 0.038 | [6] -0.053 | [7] 0.002 | [8] -0.083 | [9] 0.084 | entinostat 0.067 | vorinostat -0.117 | citarinostat 0.039 | silmitasertib -0.043 | [10] -0.158 | [11] 0.099

TRIP10 isoform 2 (UniProt Q15642)
Chain of UniProt Q15642 (Q15642 whole entry, looked up): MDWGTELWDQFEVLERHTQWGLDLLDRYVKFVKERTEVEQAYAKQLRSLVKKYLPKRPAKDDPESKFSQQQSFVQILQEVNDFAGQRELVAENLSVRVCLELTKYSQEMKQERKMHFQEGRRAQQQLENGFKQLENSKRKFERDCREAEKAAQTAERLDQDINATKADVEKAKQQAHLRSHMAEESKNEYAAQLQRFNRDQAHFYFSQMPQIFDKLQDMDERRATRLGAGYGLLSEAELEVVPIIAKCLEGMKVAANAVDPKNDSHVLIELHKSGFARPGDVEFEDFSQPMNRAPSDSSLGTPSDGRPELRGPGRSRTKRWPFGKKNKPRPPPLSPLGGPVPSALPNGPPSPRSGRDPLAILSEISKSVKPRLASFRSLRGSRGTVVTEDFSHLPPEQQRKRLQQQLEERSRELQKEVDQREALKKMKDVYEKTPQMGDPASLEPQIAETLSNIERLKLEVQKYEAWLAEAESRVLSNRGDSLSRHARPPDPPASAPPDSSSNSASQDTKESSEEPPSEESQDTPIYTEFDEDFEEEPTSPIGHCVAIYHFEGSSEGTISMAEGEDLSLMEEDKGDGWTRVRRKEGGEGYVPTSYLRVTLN
active: [9] -0.849
inactive: bafetinib -0.019 | [1] 0.026 | nilotinib 0.005 | [2] -0.174 | dasatinib 0.035 | [3] -0.162 | [4] -0.033 | [5] -0.135 | tipifarnib -0.04 | mubritinib 0.142 | [6] -0.067 | [7] 0.057 | [8] -0.065 | entinostat -0.2 | vorinostat 0.026 | citarinostat -0.11 | silmitasertib -0.065 | [10] -0.052 | [11] 0.008
